Assay outcomes as filed in PubChem BioAssay.
RE007 growth inh – qHTS Assay for Inhibitors of the HIV-1 protein Vpr. S. pombe RE007 Vpr strain, BacTiter-Glo ATP luminescence, 24 h. 0.21% of 360,000 active. Potency, µM (titrated, usually from 92.2 µM), for inactives: top-dose activity change, negative = less growth, actives largely listed as inhibitors. AID 651644, 2012; active = well fitted falling curve with a large enough effect; inconclusive = small, poorly fitted or top-dose-only effect; inactive = no such curve, though single readings can be large or run the other way; note: potency is the fitted concentration of half-maximal effect; % is set by controls: 0 for no effect and ±100 for the full control effect; nearly all actives have a fitted effect of over 50% in size
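Fission yeast strain RE007, carrying one chromosomally integrated HIV-1 vpr copy, was seeded at OD 0.01 in PMG+AL medium with 23 nL pinned compound. After 24 h at 30 °C and 99% humidity, viability was read by BacTiter-Glo luminescence.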
Shiga toxin inh – A qHTS for Small Molecule Inhibitors of Shiga Toxin; Vero cells, Shiga toxin protein synthesis inhibition reporter; inhibition, % at 38.7 µM; 9.2% of 290,000 active; in the data active = inhibition mostly above about 28%, no sharp cut-off; inactive = mostly below about 43%; note: 0% is about no effect
LmPK inhibitor – qHTS Assay for Inhibitors of Leishmania Mexicana Pyruvate Kinase (LmPK). 0.37% of 290,000 active. AID 1721, 2009. Potency, µM (series often up to 57.5 µM), for the others: at the top dose activity change, negative = inhibition, most hits filed as inhibitors. purified LmPK, Kinase-Glo ATP luminescence, 1 h. Q27686; note: potency is the fitted concentration of half-maximal effect; % is set by controls: 0 for no effect and ±100 for the full control effect
Target sequence (Q27686 whole entry, looked up): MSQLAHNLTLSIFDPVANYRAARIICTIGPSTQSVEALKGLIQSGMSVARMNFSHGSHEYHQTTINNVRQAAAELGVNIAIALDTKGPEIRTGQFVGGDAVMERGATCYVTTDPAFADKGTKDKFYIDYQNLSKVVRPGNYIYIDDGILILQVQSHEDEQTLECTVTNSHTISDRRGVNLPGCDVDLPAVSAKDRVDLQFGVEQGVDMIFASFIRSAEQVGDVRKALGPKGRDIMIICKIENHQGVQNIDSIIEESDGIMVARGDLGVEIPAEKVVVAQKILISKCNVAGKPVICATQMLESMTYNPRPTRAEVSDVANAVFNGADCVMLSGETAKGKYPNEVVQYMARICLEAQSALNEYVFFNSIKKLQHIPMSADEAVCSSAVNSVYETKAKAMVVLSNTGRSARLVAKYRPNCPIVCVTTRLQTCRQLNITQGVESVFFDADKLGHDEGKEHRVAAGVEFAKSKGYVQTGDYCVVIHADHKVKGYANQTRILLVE
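Kinase-Glo luminescence read after 1 h RT reaction of 0.1 nM LmPK with 0.5 mM PEP and 0.1 mM ADP. Activity scaled between uninhibited and enzyme-free controls.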
Tb PYK inh – qHTS of Trypanosoma Brucei Inhibitors | pyruvate kinase (Trypanosoma brucei), Q57TT1 | TbPYK enzyme, Kinase-Glo Plus ATP luminescence, 45 min | Potency, µM (top dose mostly 76.8 µM), for inactives: top-dose activity, negative = inhibition, actives largely listed as inhibitors | 0.12% of 410,000 active | AID 624173, 2012; note: potency is the fitted concentration of half-maximal effect; % is set by controls: 0 for no effect and ±100 for the full control effect; nearly all actives have a fitted effect of over 50% in size
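Glycolytic pyruvate kinase of T. brucei was incubated with substrate, test compound and 130 uM ADP for 45 minutes at room temperature. Luminescent Kinase-Glo Plus signal was measured after 10 minutes.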
FBPA Giardia inh – qHTS Assay for Inhibitors of Fructose-1,6-bisphosphate Aldolase from Giardia Lamblia | Potency, µM (top dose mostly 59.6 µM), without a hit: top-dose activity, negative = inhibition, most hits filed as inhibitors | purified Giardia FBPA | A8B2U2 | 0.71% of 290,000 active; note: potency is the fitted concentration of half-maximal effect; % is set by controls: 0 for no effect and ±100 for the full control effect; nearly all actives have a fitted effect of over 55% in size
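Giardia FBPA (40 nM reagent) was preincubated 10 min at RT with compound (up to 57.5 uM final), then substrate plus GAPDH/TPI/NAD/arsenate coupling system with diaphorase/resazurin was added; resorufin fluorescence (525/598 nm) was read after 20 min.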
Cycloheximide cs – Cycloheximide Counterscreen for Small Molecule Inhibitors of Shiga Toxin; AID 2314, 2010; 12% of 300,000 active; max response, %; cell reporter, cycloheximide protein synthesis inhibition counterscreen; in the data active = max response mostly above about 13%, no sharp cut-off; inactive = mostly below about 14%; note: read at 38.3 µM for the half of the compounds with a filed dose; 0% is about no effect
Numbers without * were called inactive; [ ] = remark or other dose. The sample as a whole holds a higher share of hits than the screen did. Unless noted, calls come from the whole dose curve; as a rule, active = well fitted curve in the direction sought with a large enough effect; inconclusive = small, poorly fitted or top-dose-only effect, or another doubt; inactive = no such curve, though single readings can be large; an effect the other way counts as inactive or inconclusive.

Brc1c(-c2ccc3c(c2)OCO3)nc2ncccn12 was read as RE007 growth inh -17%, Shiga toxin inh 33*, LmPK inhibitor -28%, Tb PYK inh -4%, FBPA Giardia inh -4% and Cycloheximide cs 20*.
CO[C@H]1COC(=O)[C@H](C)NC(=O)[C@@H](C)COC(=O)[C@H]2CCCN2C(=O)C/C=C\[C@H]1C was read as FBPA Giardia inh 2%[12.9 µM].
For CCOC(=O)C1(Cc2ccc(OC)cc2)CCN(C(=O)c2cc(C)nn2C)CC1 the results were RE007 growth inh 3%, Shiga toxin inh 19, LmPK inhibitor -9%, Tb PYK inh -3% and Cycloheximide cs 14*.
COc1ccccc1C(=O)NCCn1cc(SCc2ccc(C)cc2)c2ccccc21 was read as Tb PYK inh -8%.
Screening CCOC(=O)c1sc(NC(=O)c2ccco2)nc1-c1ccccc1 returned RE007 growth inh 17%, Shiga toxin inh 18, LmPK inhibitor 5%, Tb PYK inh -4%, FBPA Giardia inh 4% and Cycloheximide cs -2.
Screening CCN(CC(=O)Nc1ccc2c(c1)OCCO2)CC(=O)Nc1ccc2c(c1)OCO2 returned RE007 growth inh -5%, Shiga toxin inh 21, LmPK inhibitor 16%, Tb PYK inh 0%, FBPA Giardia inh -8% and Cycloheximide cs 15.
`Cc1ccc(CCNC(=O)c2ccc3c(Cl)c4c(nc3c2)CCCC4)cc1` gave Tb PYK inh 3%.
`O=C(Nc1nc2cc3c(cc2s1)OCCO3)C1CCCCC1` gave RE007 growth inh -18% and Tb PYK inh -9%.
For CC1=NN(C(N)=S)C(=O)C1N=Nc1ccc([N+](=O)[O-])cc1 (stereo not given) the results were RE007 growth inh 3%, Shiga toxin inh 39*, LmPK inhibitor -3%, Tb PYK inh -10%, FBPA Giardia inh inconclusive and Cycloheximide cs 53*.
For COC(=O)c1c(NC(=O)C2C3CCC(C3)C2C(=O)O)sc2c1CCCCC2 (stereo not given) the results were RE007 growth inh 19%, Shiga toxin inh 51*, LmPK inhibitor 2%, Tb PYK inh 0%, FBPA Giardia inh 23% and Cycloheximide cs 13.
`Cc1ccc(NC(=O)Cc2coc3c(C)c(C)ccc23)c(C)c1` gave Tb PYK inh 3%.
`O=C(Nc1ccc2c(c1)OCO2)N1CCN(c2ccccc2Cl)CC1` gave RE007 growth inh -20%, Shiga toxin inh 85*, LmPK inhibitor 8%, Tb PYK inh -8%, FBPA Giardia inh -18% and Cycloheximide cs 52*.
Screening COc1cccc(/C=C2\SC(N3CCC(C)CC3)=NC2=O)c1OC returned RE007 growth inh 5%, Shiga toxin inh 30, LmPK inhibitor 6%, Tb PYK inh 3%, FBPA Giardia inh -1% and Cycloheximide cs 13*.
Screening Cc1ccc(NC(=O)NC(=O)CSc2nnc(-c3ccc(Cl)cc3Cl)n2N)c(C)c1 returned Shiga toxin inh 179*, LmPK inhibitor -9%, Tb PYK inh -5%, FBPA Giardia inh -23% and Cycloheximide cs 64*.
`O=C1NC(c2ccccn2)Nc2sc3c(c21)CCC3` (stereo not given) gave RE007 growth inh inconclusive, Shiga toxin inh 99*, LmPK inhibitor -9%, Tb PYK inh -13%, FBPA Giardia inh inconclusive and Cycloheximide cs 31*.
Screening O=C(N/N=C/c1ccccn1)c1ccc(Cl)cc1 returned RE007 growth inh inconclusive, Shiga toxin inh 102*, LmPK inhibitor -2%, Tb PYK inh 3%, FBPA Giardia inh 15% and Cycloheximide cs 46*.
For O=C(Nc1ccc(N2CCOCC2)nc1)c1ccc(F)cc1 the results were RE007 growth inh -11%, Shiga toxin inh 48*, LmPK inhibitor -4%, Tb PYK inh -2%, FBPA Giardia inh -7% and Cycloheximide cs 41*.
For CCOC(=O)C(NC(=O)c1cccc(Cl)c1)(OCc1ccccc1)C(F)(F)F (stereo not given) the results were RE007 growth inh -10%, Shiga toxin inh active, LmPK inhibitor -2%, Tb PYK inh 1%, FBPA Giardia inh 1% and Cycloheximide cs 20*.
`COc1ccc(Nc2nc(N)nc(CSc3nc4ccccc4s3)n2)cc1` gave Tb PYK inh 2%.
C[C@@H](CCc1ccccc1)NC[C@H](O)c1ccc(O)c(C(N)=O)c1 was read as Tb PYK inh 3% and FBPA Giardia inh 5%[21.7 µM].
For CCN(CCO)c1ccc(NC(=S)Nc2cccc(S(=O)(=O)N(C)C)c2)cc1 the results were RE007 growth inh -9%, Shiga toxin inh 5, LmPK inhibitor -9%, Tb PYK inh -19%, FBPA Giardia inh 7.9µM* and Cycloheximide cs 6.
Cc1ccc(CNC(=O)[C@H](C)[C@@H]2C[C@@]2(C)[C@@H](NC(=O)OCc2ccccc2)c2ccccc2)o1 was read as FBPA Giardia inh -1%.
Screening COc1ccc(C(=O)Nc2cccc(C(=O)O)c2)cc1S(=O)(=O)N1CCCC1 returned RE007 growth inh 8%, Shiga toxin inh -9, LmPK inhibitor 1%, Tb PYK inh 5%, FBPA Giardia inh 0% and Cycloheximide cs -3.
O=C(c1ccccc1Cl)N1CCN(CCc2ccccn2)CC1 was read as Tb PYK inh 3%.
CCN(CC)c1ccc(-n2nc3cc(C)c(NC(=O)c4ccccc4F)cc3n2)cc1 was read as Tb PYK inh -1%.
`O=C(N/N=C/c1ccc2c(c1)OCO2)c1ccc2ccccc2n1` gave RE007 growth inh -4%, Shiga toxin inh 81, LmPK inhibitor 2%, Tb PYK inh 3%, FBPA Giardia inh -12% and Cycloheximide cs 26*.
For CC(C)c1ccc(-n2c(O)c(/C=N/NC(=O)c3ccccc3O)c(=O)[nH]c2=S)cc1 the results were RE007 growth inh 3%, Shiga toxin inh 48*, LmPK inhibitor -4%, Tb PYK inh -21%, FBPA Giardia inh 16% and Cycloheximide cs 33*.
O=C(/C=C/c1ccccc1)N1CCC(c2ccccc2)C1 (stereo not given) was read as RE007 growth inh 13%, Shiga toxin inh 74*, LmPK inhibitor -4%, Tb PYK inh -7%, FBPA Giardia inh -1% and Cycloheximide cs 59*.
Cc1nc(NC(=S)NC(=O)c2cccs2)ccc1Br was read as RE007 growth inh -10%, Shiga toxin inh 32*, LmPK inhibitor 5%, Tb PYK inh -6%, FBPA Giardia inh 0% and Cycloheximide cs 31*.
Screening COc1ccc(C=C2Cc3ccccc3C2=O)cc1 returned RE007 growth inh 3%[18.4 µM] and Tb PYK inh -10%.
Screening O=[N+]([O-])c1cccc(-c2nc3ccc([N+](=O)[O-])cc3[nH]2)c1 returned RE007 growth inh -6%, Shiga toxin inh 40, LmPK inhibitor -18%, Tb PYK inh -24%, FBPA Giardia inh inconclusive and Cycloheximide cs 12.
Screening CC1(C)S[C@@H]2[C@H](NC(=O)[C@H](NC(=O)N3CCN(S(C)(=O)=O)C3=O)c3ccccc3)C(=O)N2[C@H]1C(=O)O returned Tb PYK inh -10%.
For CCN(CC)c1ccc(NC(=O)CCS(=O)(=O)c2cc3c(cc2Cl)NC(=O)CO3)c(C)c1 the results were Tb PYK inh -7%.
